{"source": "PubChem BioAssay AID743446", "about": "(Broad Institute, 2014)", "note": "Results with a measured potency or affinity are listed apart. A number with no mark means an inactive call. The rule behind the calls is not given here."}
{"experiment": "viability loss in HEK293 cells – cell-based, plate reader, cherry-picked samples, cytotoxicity control, dose response (AID 743446)", "conditions": "stronger effect = lower value; at 26 µM unless noted"}
{"compound": "CN1CCN(c2ccc(NC(=O)c3sc4ccccc4c3Cl)cc2)CC1", "max activity": "17.1% [at 0.1 µM]"}
{"compound": "COC(=O)c1ccc(Nc2cc(C)nc3ccc(C)cc23)cc1", "max activity": "-31.7% [at 12 µM]"}
{"compound": "Cc1cnc(NC(=O)c2ccc(OCC3CCCO3)cc2)s1", "note": "(stereo not drawn)", "max activity": "9% [at 6 µM]"}
{"compound": "CC(C)c1nnc(NC(=O)c2ccc3c(c2)OCO3)s1", "max activity": "30.9% [at 0.38 µM]"}
{"compound": "C[C@H](CO)N1C[C@H](C)[C@H](CN(C)Cc2ccc(C(F)(F)F)cc2)Oc2ccc(NC(=O)Nc3ccc(F)cc3)cc2C1=O", "max activity": "-29.9%"}
{"compound": "C[C@@H]1CN([C@@H](C)CO)S(=O)(=O)c2ccc(C3=CCCC3)cc2O[C@H]1CN(C)C(=O)c1ccccc1", "max activity": "11.7% [at 0.1 µM]"}
{"compound": "Cc1ccc(C(=O)Nc2ccc3c(c2)OCCO3)cc1", "max activity": "17.1% [at 0.05 µM]"}
{"compound": "C[C@H](CO)N1C[C@H](C)[C@H](CN(C)C(=O)Nc2ccccc2)OCCCC[C@H](C)Oc2ccc(NC(=O)CCC(F)(F)F)cc2C1=O", "max activity": "-24.3% [at 0.195 µM]"}
{"compound": "COc1cccc(-c2cc(C(=O)N3CCCCCC3)no2)c1", "max activity": "-9.64% [at 12 µM]"}
{"compound": "COc1ccc(C(=O)Nc2ccc3ccccc3c2)cc1", "max activity": "26.8% [at 0.8 µM]"}
{"compound": "COc1ccc(-n2nnnc2-c2nc3ccccc3s2)cc1", "max activity": "34.3% [at 0.8 µM]"}
{"compound": "Cc1ccc(C(=O)CN2C(=O)c3ccccc3S2(=O)=O)cc1", "max activity": "11.6% [at 3 µM]"}
{"compound": "C[C@@H]1CN([C@H](C)CO)C(=O)CCCn2nncc2CO[C@H]1CN(C)C(=O)Nc1cccc2ccccc12", "max activity": "15.4%"}
{"compound": "C[C@@H]1CN([C@H](C)CO)C(=O)c2c(c3ccccc3n2C)-c2ccccc2CO[C@H]1CN(C)S(=O)(=O)c1cn(C)cn1", "max activity": "11.7% [at 12 µM]"}
{"compound": "Cc1ccc(NC(=O)c2ncn(CC(=O)NCc3ccc4[nH]ccc4c3)n2)cc1C", "max activity": "8.88%"}
{"compound": "COc1ccc2nc(NC(=O)c3ccccc3F)sc2c1", "max activity": "34.9% [at 3 µM]"}
{"compound": "C[C@H]1CN([C@@H](C)CO)C(=O)c2cc(C#CCc3ccccc3)cnc2O[C@H]1CN(C)Cc1ccccc1", "max activity": "13.9% [at 3 µM]"}
{"compound": "C=CCNc1nc(-c2cc3ccccc3o2)cs1", "max activity": "-11.4% [at 0.8 µM]"}
{"compound": "c1ccc(-c2cn3c4c(sc3n2)CCCC4)cc1", "max activity": "-19.5%"}
{"compound": "CC(C)CCn1cnc2c(oc3nc4c(cc32)CCCC4)c1=O", "max activity": "-17.8%"}
{"compound": "O=C(O)c1ccc(N/N=C/c2c[nH]c3ccccc23)cc1", "max activity": "10.4% [at 3 µM]"}
{"compound": "C[C@@H]1CN([C@@H](C)CO)C(=O)c2cc(NS(=O)(=O)c3ccc(F)cc3)ccc2O[C@H]1CN(C)Cc1ccc(-c2ccccc2)cc1", "max activity": "-27.1%"}
{"compound": "COc1ccc(C(=O)Nc2ccc3ncccc3c2)cc1", "max activity": "-20.3%"}
{"compound": "CC(C)CCNC(=O)C(c1ccc(O)cc1)N(Cc1cccs1)C(=O)C1COc2ccccc2O1", "note": "(stereo not drawn)", "max activity": "-16.3%"}
{"compound": "COCCn1c(C)cc(C(=O)CSc2nnc3ccccn23)c1C", "max activity": "-15% [at 6 µM]"}
{"compound": "Cc1ccc(-n2[nH]c(=O)c(-c3ccccn3)c2C)cc1", "max activity": "41.3% [at 12 µM]"}
{"compound": "C[C@H](CO)N1C[C@H](C)[C@H](CN(C)C(=O)Nc2cccc3ccccc23)OCCCC[C@H](C)Oc2ccc(NC(=O)NC3CCCCC3)cc2C1=O", "max activity": "68.9%"}
{"compound": "CCNC(=S)NNC(=O)c1cc(-c2ccc(OCC)cc2)nc2ccccc12", "max activity": "15.8% [at 0.05 µM]"}
{"compound": "CCc1ccc2ncc(S(=O)(=O)c3ccc(C)c(C)c3)c(N3CCCC3)c2c1", "max activity": "19.3% [at 0.38 µM]"}
{"compound": "N#C[C@@H]1[C@H](c2ccc(C#Cc3ccccc3F)cc2)[C@@H](CO)N1C(=O)C1CCC1", "max activity": "28.6% [at 6 µM]"}
{"compound": "CC(C)Oc1ccc(CNC(=O)CC(c2ccccc2)c2cc(Cl)ccc2O)cc1", "note": "(stereo not drawn)", "max activity": "29.6% [at 0.8 µM]"}
{"compound": "CCN(CC)S(=O)(=O)c1cc(C(=O)OCC(=O)Nc2ccc(-c3nc4ccc(C)cc4s3)cc2)ccc1F", "max activity": "-18.3%"}
{"compound": "COc1ccc(-n2ncc3c(N(C)C4CCCCC4)ncnc32)cc1", "max activity": "31.2% [at 0.05 µM]"}
{"compound": "C[C@H](CO)N1C[C@H](C)[C@H](CN(C)C(=O)Nc2ccccc2)OCCCC[C@H](C)Oc2ccc(NC(=O)C3CCCCC3)cc2C1=O", "max activity": "9.5% [at 3 µM]"}
{"compound": "Cc1cccn2c(CNCC3(c4ccccc4)CCCC3)c(C(=O)N3CCOCC3)nc12", "max activity": "13.8% [at 3 µM]"}
{"compound": "O=C(CN1CCOc2ccccc21)NCc1ccc(F)cc1", "max activity": "16.4% [at 6 µM]"}
{"compound": "N#C[C@H]1[C@@H](c2ccc(C3=CCCCC3)cc2)[C@H](CO)N1C(=O)c1ccccn1", "max activity": "74.4% [at 12 µM]"}
{"compound": "C[C@@H]1CN([C@@H](C)CO)C(=O)c2cccc(NC(=O)Nc3ccc(C(F)(F)F)cc3)c2O[C@H]1CN(C)C(=O)Nc1cccc2ccccc12", "max activity": "14.8% [at 6 µM]"}
